The results in this text go back to PubChem BioAssay (NCI).

This is part of a sample that, as a whole, favours compounds with a hit. Of some 83,000 tested, about 20% had one in any assay.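 Assay: single dose, 48 h. Readout: percent growth (0 = no net growth; negative = cell death). Active: <10.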 Calls of active or inactive are those of the source.

The subject of this test is COLO 205 colon. The test can be described thus: NCI-60 one-dose screen, 48 h (100 = growth as untreated, 0 = no growth, -100 = all killed). Particulars: 10 µM unless noted.
Regarding `CCOc1cc2ncc(C#N)c(Nc3ccc(F)c(Cl)c3)c2cc1NC(=O)/C=C/CN(C)C`, the growth is -83.2% (active). The figure for `CCN(CC)CCNC(=O)c1c(C)[nH]c(/C=C2\C(=O)Nc3ccc(F)cc32)c1C` is -80.3% (active). On to `COc1ccc2c(CCC(c3ccccc3)c3ccccc3)c3[n+](cc2c1OC)CCc1cc2c(cc1-3)OCO2`, for which the growth is -58.8% (active). `C[C@@H](Oc1cc(-n2cnc3ccc(CN4CCN(C)CC4)cc32)sc1C(N)=O)c1ccccc1C(F)(F)F`: the growth is -17.1% (active). In the case of `CC(C)=CCc1cc2c(cc1O)C1=C(C(=O)C3=C(NCCS3(=O)=O)C1=O)C(C=C(C)C)O2` (centres undefined), the growth is 29.4% (inactive). With `CC(N)C(Cc1ccc(Cl)cc1)c1ccc(Cl)cc1` (centres undefined), the growth is -81.2% (active). Turning to `Clc1nc(Cl)c2ncn(CC#CCn3cnc4c(Cl)nc(Cl)nc43)c2n1`, the growth was -26.9% (active).

Consider `O=C(Cc1ccc(-c2ccc(OCCN3CCOCC3)cc2)cn1)NCc1ccccc1`, for which the growth is -65.3% (active). As for `Cc1nc(NC(=O)N2CCC[C@H]2C(N)=O)sc1-c1ccnc(C(C)(C)C(F)(F)F)c1`, the figure is 13.7% (inactive); as for `COc1ccc2c(CCCc3ccc(Cl)cc3Cl)c3[n+](cc2c1OC)CCc1cc2c(cc1-3)OCO2`, -59.6% (active).

For `Cc1c(Cn2c(C)nc3c(C(=O)O)cc(N4CCOCC4)cc32)cccc1C(F)(F)F`, the growth is 108% (inactive). `COc1cc2nccc(Oc3ccc(NC(=O)C4(C(=O)Nc5ccc(F)cc5)CC4)cc3)c2cc1OC`: the growth was -44.7% (active). Take `C=CCCCC(=O)CCC(=O)OCC1O[C@@H](O[C@@H]2C(O)[C@@H](OC(C)=O)C(C)O[C@H]2O[C@H](CC=C)CCCCC)C(O)[C@@H](OC(=O)/C(C)=C/C)[C@@H]1OC(=O)/C=C/c1ccccc1` (some centres undefined): the growth is -8.37% (active). `O=c1[nH]ccc2c(S(=O)(=O)N3CCCNCC3)cccc12`: the growth is 112% (inactive). Turning to `CC1(C=O)NC(=O)NC1=O` (centres undefined), the growth is 100% (inactive). For the compound `Cc1ccc(NC(=O)c2ccc(CN3CC[C@H](N(C)C)C3)c(C(F)(F)F)c2)cc1Nc1nccc(-c2cncnc2)n1`, the growth was -55.5% (active).

On to `O=C(Nc1cccc(Cl)c1)Nc1ncc(CCNc2ncnc3ccsc23)s1`, for which the growth was -4.76% (active).

In the case of `Cn1ccnc1C(=O)/C=C/c1ccc(CC(=O)Nc2ccc(Br)cc2)cc1`, the growth is 6.56% (active). Regarding `CNC(=O)c1nn(C)c2c1C(C)(C)Cc1cnc(Nc3ccc(N4CCN(C)CC4)cc3)nc1-2`, the growth was -80.1% (active). The figure for `COc1cccc2cc(-c3nc(C4CCC(C(=O)O)CC4)n4ncnc(N)c34)[nH]c12` (centres undefined) is 1.83% (active); for `CNc1ncc2cc(-c3cc(NC(=O)NCCC(C)(C)C)c(F)cc3C)c(C)nc2n1` it is -34.5% (active). As for `Cc1cc(C(=O)Nc2cc(Oc3ccc4nc(NC(=O)C5CC5)cn4n3)ccc2C)n(C)n1`, the figure is -27.2% (active); as for `O=C(Cc1ccc(/C=C/C(=O)c2ncc[nH]2)cc1)Nc1ccc(Br)cc1`, 20.7% (inactive); as for `CCc1ccc(C2=C(O)C(=O)C(c3ccc(CC)cc3)=C(O)C2=O)cc1`, 5.7% (active). As for `CNC(=O)c1cccc2cc(Oc3ccnc4cc(OCC5(N)CC5)c(OC)cc34)ccc12`, the figure is 58% (inactive); as for `CCCCN1CCCC[C@@H]1C(=O)N[C@H](C(=O)N(C)[C@H](CCc1nc(C(=O)N[C@@H](Cc2ccccc2)C[C@H](C)C(=O)OC)cs1)C(C)C)C(C)C`, 63.5% (inactive); as for `COc1cnc2c(c1)C(=O)c1c-2n(CCCN2CCC(N)CC2)c(=O)c2cc([N+](=O)[O-])ccc12`, 58.2% (inactive).

Turning to `C=CC(=O)Nc1cc2c(Nc3ccc(F)c(Cl)c3)ncnc2cc1OCCCN1CCOCC1`, the growth was 8.89% (active).

For the compound `NC(=O)c1c(OCc2c(F)cc(Br)cc2F)nsc1NC(=O)NCCCCN1CCCC1`, the growth was -78.7% (active). Consider `CCc1nc2ccc(Cc3ccc(C(=O)NO)cc3)cc2c(=O)n1CCc1ccccc1`, for which the growth was -69.7% (active). Consider `Cc1cc(N(CCNc2ccnc3cc(Cl)ccc23)Cc2ccc3c(c2)OCO3)nc(N2CCN(C)CC2)n1`, for which the growth was -67.1% (active).

Take `Cc1ccc2oc(=O)cc(-c3cc(-c4cc5ccccc5oc4=O)nc(N)c3C#N)c2c1`: the growth was 80.2% (inactive).

For `Cc1[nH]c(/C=C2\C(=O)Nc3ccc(F)cc32)c(C)c1C(=O)NC[C@H](O)CN1CCOCC1`, the growth was -8.22% (active). For the compound `O=C(Nc1cn[nH]c1-c1nc2ccc(CN3CCOCC3)cc2[nH]1)NC1CC1`, the growth was -39% (active). For the compound `O=C1CSC(c2c(F)cccc2Cl)N1NC(=O)C(O)(c1ccccc1)c1ccccc1` (centres undefined), the growth was 104% (inactive). With `O=C1C=CC2(NN=C(c3ccccc3)N2c2cccc(Cl)c2)C(Cl)=C1` (centres undefined), the growth was 103% (inactive).

With `Cc1ccc(N=C2CSc3nnc(-c4csc5c4CCCC5)n3N2)cc1`, the growth was -4.99% (active).

Take `Cc1cc(-c2cc(OC(=O)c3ccccc3)ccc2Cl)cc2nnc(Nc3ccc(OCCN4CCCC4)cc3)nc12`: the growth was 62.8% (inactive). For the compound `Cc1cc(O)cc(-c2c(-c3ccnc(-c4cccnc4)c3)cnn2C)c1`, the growth is 84.6% (inactive).
